Compound activity: PubChem, National Center for Advancing Translational Sciences (NCATS)
An excerpt weighted towards active compounds, which were near 5.7% of everything screened.
NPSR antagonist: qHTS Assay for Antagonists of the Neuropeptide S Receptor: cAMP Signal Transduction; CHO-NPSR cells, cAMP TR-FRET, antagonist mode; Potency, µM (highest dose often 38.3 µM), without a hit: at the top dose activity change, negative = inhibition, most hits filed as inhibitors; hit rate 1% among 220,000; AID 1461, 2008; further: nearly all actives have a fitted effect of over 50% in size
Target sequence (Q6W5P4 whole entry, looked up): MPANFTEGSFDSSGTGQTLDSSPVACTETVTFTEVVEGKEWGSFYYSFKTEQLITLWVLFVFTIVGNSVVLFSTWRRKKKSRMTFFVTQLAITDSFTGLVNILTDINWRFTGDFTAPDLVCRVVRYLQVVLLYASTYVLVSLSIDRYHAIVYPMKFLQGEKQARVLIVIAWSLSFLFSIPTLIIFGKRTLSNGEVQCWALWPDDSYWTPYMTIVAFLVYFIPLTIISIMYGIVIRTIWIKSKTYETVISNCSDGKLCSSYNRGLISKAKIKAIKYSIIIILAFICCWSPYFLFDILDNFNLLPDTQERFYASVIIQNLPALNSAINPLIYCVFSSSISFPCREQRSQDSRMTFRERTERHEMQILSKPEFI
B2AR arrestin: qHTS assay of beta-arrestin-biased ligands of beta2-adrenergic receptor | Beta-2 adrenergic receptor (Homo sapiens), P07550 | beta-arrestin recruitment to beta2AR, cell-based reporter | Potency, µM (doses to about 46.1 µM), for the others: top-dose activation, actives largely listed as activators | hit rate 0.02% among 330,000 | AID 492947, 2010;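 further: 0% = DMSO controls and full agonism = EC100 isoproterenol or metaproterenol; nearly all actives have a fitted effect of over 65% in size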
RORgamma inh: qHTS for inhibitors of ROR gamma transcriptional activity. Drosophila S2 Gal4-RORgamma UAS-luciferase reporter, 20 h. Nuclear receptor ROR-gamma (Mus musculus), P51450. Potency, µM (highest dose often 53.6 µM), without a hit: at the highest dose activity change, negative = inhibition, actives largely listed as inhibitors. hit rate 5.4% among 310,000; further: nearly all actives have a fitted effect of over 60% in size
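Luciferase reporter read in Schneider cells carrying Gal4-RORγ (mouse) and UAS-Photinus luciferase; cells given compound 1 h before 700 uM copper sulfate induction, then incubated 20 h at ambient temperature.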
Gal4-VP16 FLuc: VP16 counterscreen qHTS for inhibitors of ROR gamma transcriptional activity. Drosophila S2 Gal4-VP16 UAS-luciferase, luminescence, 20 h. Potency, µM (highest dose often 53.6 µM), for inactives: at the highest dose activity, negative = inhibition, actives largely listed as inhibitors. hit rate 3.5% among 310,000. AID 2546, 2010;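 further: Gal4-VP16 expression switched on by copper sulfate through the metallothionein promoter; nearly all actives have a fitted effect of over 50% in size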
The depositor's hits bear a star; ? = inconclusive; · = no result given; [ ] = dose if it differs, or a comment. The call rests on the fitted dose curve; in most records, active means well fitted curve in the direction sought with a large enough effect; inconclusive means small, poorly fitted or top-dose-only effect, or another doubt; inactive means no such curve, though single readings can be large; an effect the other way counts as inactive or inconclusive. Unless noted, on the % scale 0 is the no-effect control and ±100 the full control effect; potency means the concentration at half of the fitted maximal effect.

SMILES	NPSR antagonist	B2AR arrestin	RORgamma inh	Gal4-VP16 FLuc
Cc1ccccc1NC(=S)NCCc1ccccn1	0%[46.1 µM]	0%	16µM*	?
O=C(CNS(=O)(=O)c1ccc(Br)s1)NCCc1ccc(Cl)cc1	·	-1%	-24%	-4%
CN1CCN(c2ccccc2NC(=O)c2ccc(N3CCCC3)c([N+](=O)[O-])c2)CC1	-27%	-1%	9%	3%
CCN1CCc2c(sc(NC(=O)c3cc4ccccc4cc3OC)c2C(N)=O)C1	·	-1%	4.5µM*	5.6µM*
COc1ccc(C2CC(c3c(Cl)cccc3Cl)n3nc(N)nc3N2)cc1 (stereo not drawn)	-5%[46.1 µM]	0%	12%	1%
S=c1[nH]nc(-c2cccc(Cl)c2)n1/N=C/c1ccc(-c2ccccc2Br)o1	9%[7.67 µM]	0%	0.79µM*	-9%
Cc1ccc(-n2c(C)cc(C(=O)CSc3nnnn3C)c2C)cc1	-16%[46.1 µM]	0%	?	13µM*
S=c1[nH]nc(C2CCCCC2)n1/N=C/c1ccc(Br)cc1	·	0%	1.4µM*	?
O=C(O)c1cc(O)c2c(c1)[C@H]([C@H]1c3cc(C(=O)O)cc(O)c3C(=O)c3c(O[C@@H]4OC(CO)C(O)C(O)C4O)cccc31)c1cccc(O[C@@H]3OC(CO)C(O)C(O)C3O)c1C2=O (stereo partly drawn)	·	·	-36%	-19%
O=C(CCc1ccccc1)NNC(=S)NC(=O)c1ccc(Cl)cc1	-18%[46.1 µM]	0%	13µM*	11µM*
CC(=O)c1ccc(N2CCN(S(=O)(=O)c3cn(C)c(C)n3)CC2)cc1	·	0%	-10%	-6%
CC(=O)c1sc2nc(-c3cccs3)ccc2c1N	-3%[46.1 µM]	0%	24%	11%
N#Cc1cccc(CS(=O)(=O)c2nc3ccccc3s2)c1	·	·	-35%	-4%
O=C(Nc1cccc(-c2nn[nH]n2)c1)c1cccs1	·	0%	7.9µM*	10µM*
CCNc1ncc2nc(CCc3ccccc3)c(=O)n(C[C@H]3CCCO3)c2n1	·	·	0%	4%
Sc1oc(-c2ccccc2)cc1C=Nc1ccccc1	-19%[46.1 µM]	5%	13µM*	18µM*
Cn1nnnc1SC1CC(=O)N(c2ccccc2)C1=O (stereo not drawn)	6%	0%	7.9µM*	?
COc1ccc(/C=N/Nc2nc(=O)[nH]nc2C)cc1OC	-10%	0%	11µM*	8%
C=CCN1C(=O)/C(=C/c2ccc(OC)cc2)S/C1=N/c1nccs1	2%	0%	5µM*	-25%
O=C(O)c1cc(-c2ccc3c(c2)OCO3)nc2ccc(Cl)cc12	·	0%	-33%	?
CC(=O)N1c2ccc(S(=O)(=O)NCC3CCC(C(=O)Nc4ncccc4C)CC3)cc2CC1C (stereo not drawn)	·	0%	-1%	-3%
NNC(=O)c1cc2ccccc2cc1O	-11%[46.1 µM]	0%	?	?
Cc1cc(C)cc(C(=O)OCC(=O)Nc2ncccn2)c1	·	0%	·	·
Cc1cccn2c(Nc3ccccc3)c(-c3ccccn3)nc12	-20%	0%	3.2µM*	5µM*
COc1ccc(C(=O)N2CCC3(CCCN(c4ncccn4)C3)CC2)cc1	·	·	-20%	-12%
SMILES	NPSR antagonist	B2AR arrestin	RORgamma inh	Gal4-VP16 FLuc
Cc1ccccc1-c1noc(N)c1C#N	-13%[46.1 µM]	0%	5.6µM*	?
FC(F)Oc1ccc(NC(=S)N2CCc3ccccc32)cc1	-10%	0%	8.9µM*	-90%
C/C(=N\NC(=O)Cc1ccc(Cl)cc1)c1cccnc1	·	0%	8%	16%
O=C(CN1CCN(Cc2ccccc2)CC1)Nc1cccc(Cl)c1	·	0%	-31%	0%
CC(C)OC(=O)C1=C(N)N2C(=O)CSC2=C(C(=O)OC(C)C)C1	-13%[46.1 µM]	-1%	10µM*	-5%
Oc1cccc2ccc(/C=C/c3ccccc3Br)nc12	·	5%	4µM*	3.2µM*
COc1cccc(C2CCCCN2Cc2nc(-c3ccc(C)o3)oc2C)c1 (stereo not drawn)	7%	0%	-18%	-16%
Cn1cccc1C(=O)N1CCC[C@@]2(CCN(Cc3ccccc3)C2)C1	·	·	6%	4%
